Experimental data as given in PubChem BioAssay (Tox21).
Records with an inconclusive call do not appear. Entries that show only a call come without a potency. Calls of active or inactive are those of the source. Calls come from the whole dose curve.

Test: p53 small molecule agonists, cell-based qHTS assay: qHTS cell viability counter screen (AID 1963581); note: nearly all actives have a fitted effect of over 45% in size
Details: p53RE-bla HCT-116 viability, ATP luminescence, 16 h; series mostly up to 66 µM
Excerpt: National Center for Advancing Translational Sciences [NCATS]
Division of Preclinical Innovation [DPI]
U.S. Environmental Protection Agency [EPA]
National Institutes of Environmental Health Sciences [NIEHS]
National Toxicology Program [NTP]
U.S. Food and Drug Administration [FDA]
p53, a tumor suppressor protein, is activated following cellular insult, including DNA damage and other cellular stresses. The activation of p53 regulates cell fate by inducing DNA repair, cell cycle arrest, apoptosis, or cellular senescence. The activation of p53, therefore, is a good indicator of DNA damage and other cellular stresses. The CellSensor p53RE-bla HCT-116 cell line (Invitrogen) contains a stably integrated beta-lactamase reporter gene under control of the p53 response elements. The activation of the reporter gene under culture conditions can be detected by fluorescence intensity. This cell line was used to screen the Tox21 compound library in a 1536-well plate format and to identify agonists that activate the p53 signaling pathway. The cytotoxicity of the Tox21 compound library against the p53 RE-bla HCT-116 cell line was tested in parallel by measuring the intra cellular ATP content in the same wells.
Tox21 Assay Protocol Summary:
The p53RE-bla cells were dispensed at 4,000 cells/5 ul/well in 1536-well black wall/clear bottom plates using a Multidrop dispenser. After the assay plates were incubated at a 37 C/5% CO2 incubator for 5 hours, 23 nL of compounds dissolved in DMSO, positive controls or DMSO only was transferred to the assay plate by a pin tool. The plates were incubated at 37 C for 16 hours. After 1 uL of LiveBLAzerTM B/G FRET substrate was added using a Flying Reagent Dispenser, the plates were incubated at room temperature for 2 hours, and fluorescence intensity was measured by an Envision plate reader. For cell viability readout that measures cytotoxicity, 4 ul/well of CellTiter-Glo reagent was added into the assay plates using a Flying Reagent Dispenser. After 30 min incubation at room temperature, the luminescence intensity in the plates was measured using a ViewLux plate reader.
Potency is the fitted concentration of half-maximal effect.

Compound	Potency
O=C1CN=C(c2ccccc2)c2cc([N+](=O)[O-])ccc2N1	inactive
CC(C)(c1ccccc1)c1ccc(O)cc1	inactive
COC(=O)C1(O)c2ccccc2-c2ccccc21	inactive
CCC[CH2][Sn]([CH2]CCC)([CH2]CCC)[O][Sn]([CH2]CCC)([CH2]CCC)[CH2]CCC	893 nM (active)
O=C(O)CC(Cl)C(=O)O (stereo not given)	inactive
ClCBr	inactive
CCOP(=S)(OCC)Oc1nc(Cl)n(C(C)C)n1	inactive
O=C(NC(=O)c1c(F)cccc1F)Nc1cc(Cl)c(F)c(Cl)c1F	inactive
CCCCN(CCCC)C(=S)[S-].CCCCN(CCCC)C(=S)[S-].[Zn+2]	25700 nM (active)
CCOP(=S)(OCC)Oc1cc(Cl)c(Br)cc1Cl	inactive
CC(O)C(=O)[O][Hg][c]1ccccc1 (stereo not given)	2890 nM (active)
CCCCS(=O)(=O)Cl	inactive
O=C(CBr)OCc1ccccc1	inactive
Clc1cc(Cl)c(Cl)c(Cl)c1	inactive
O=C1C=CC(=O)c2ccccc21	inactive
CCC(CC)(CNC(=O)CCCO)c1cccc(OC)c1	inactive
CCN(CC)C(=O)N[C@@H]1C=C2c3cccc4[nH]cc(c34)C[C@@H]2N(C)C1	inactive
Clc1ccc(-c2ccccc2)cc1	inactive
CCc1cc2c(s1)-n1c(C)nnc1CN=C2c1ccccc1Cl	inactive
O=S(=O)(NS(=O)(=O)C(F)(F)F)C(F)(F)F	inactive

Compound	Potency
CCCC(Cn1cncn1)c1ccc(Cl)cc1Cl (stereo not given)	inactive
CCC1(c2cnc[nH]2)Cc2ccccc2C1	inactive
C=CC(=O)[O][Sn]([CH2]CCC)([CH2]CCC)[CH2]CCC	1620 nM (active)
CC(C1CC1)C(O)(Cn1cncn1)c1ccc(Cl)cc1 (stereo not given)	inactive
COc1cc(Cl)c(OC)cc1Cl	inactive
C[C@H](CN1CCOCC1)C(C(=O)N1CCCC1)(c1ccccc1)c1ccccc1	inactive
Cc1ccccc1CO[C@@H]1C[C@@]2(C(C)C)CC[C@]1(C)O2	inactive
COP(=O)(OC)OC(Br)C(Cl)(Cl)Br (stereo not given)	inactive
Cc1ccc(N(SC(F)(Cl)Cl)S(=O)(=O)N(C)C)cc1	inactive
CCS(=O)(=O)c1cccnc1S(=O)(=O)NC(=O)Nc1nc(OC)cc(OC)n1	inactive
Clc1cc(C(Cl)(Cl)Cl)cnc1Cl	inactive
CCOC(=O)CC(=O)CCl	inactive
CC[C@H]1C[C@H]2[C@@H]3CCC4=CC(=O)CC[C@@H]4[C@H]3CC[C@]2(C)[C@H]1O	inactive
CCN(CC)c1c([N+](=O)[O-])cc(C(F)(F)F)c(N)c1[N+](=O)[O-]	inactive
COc1ccc(-c2ccccc2)cc1NNC(=O)OC(C)C	inactive
CC(=O)NNc1ccccc1	inactive
CCN(CC)c1nc(C)cc(OP(=S)(OC)OC)n1	inactive
CCCCCOC(=O)c1ccccc1C(=O)OCCCCC	inactive
CCCN(CCC)c1c([N+](=O)[O-])cc(S(C)(=O)=O)cc1[N+](=O)[O-]	inactive
C[N+]1(C)[C@@H]2CC[C@H]1CC(OC(=O)C(CO)c1ccccc1)C2 (stereo not given in full)	inactive
